This is one part of a sample in which hits are shown more often than they occur.
Pf Dd2 inh – qHTS Primary assay for Inhibitors of Plasmodium falciparum Dd2 growth in vitro; P. falciparum Dd2 growth, SYBR Green, 72 h; Potency, µM (doses to about 28.9 µM), for inactives: at the highest dose activity, negative = inhibition, usual class: inhibitors; 4.3% of 120,000 active; AID 1347417, 2020; active = well fitted inhibition curve with a large enough effect;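 also: plate controls were DMSO vehicle for no effect and reference drug for full effect; nearly all actives have a fitted effect of over 65% in size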
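Readout: SYBR Green fluorescence, 485 nm excitation, 535 nm emission, after ~16 h lysis at 37C. Before that, Dd2-infected red cells (2.5% hematocrit) grew 72 h with compound, 29 uM top final concentration.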
An asterisk follows results filed as active; i = inactive; [ ] = remark or other dose. Potency is read from the fitted curve at half-maximal effect.

SMILES | Pf Dd2 inh
CN1CCCCC(CC(=O)O)C1=O (stereo not drawn) | 6.8%
O=C(C1c2ccccc2C(=O)N(Cc2ccccc2)C12CCCC2)N1CCCC1 (stereo not drawn) | -7.1%
CCc1ccc(NC(=O)Cn2nnc(C(=O)NCc3ccc(C)cc3)c2N)cc1 | 10.6%
CNc1cc(-c2ccccc2C(=O)N(C(C)C)C(C)C)nc(N)n1 | -24.6%
CC(C)CCN1CC2(CCCN(C(=O)CCn3cnnc3)C2)CCC1=O (stereo not drawn) | -6.6%
CNC(=O)c1cnn2cc(C)ccc12 | -6.1%[44.1 µM]
Cc1cccc(NC(=O)Cn2c(N(C)Cc3ccccc3)nc(C)cc2=O)c1 | 5.01µM*
CC(C)Oc1ccc(C(=O)N2CCN(CCc3ccccn3)CC2)cc1 | 9.3%
O=C(N[C@H]1CCN2C(=O)c3ccc(Cl)cc3NC(=O)[C@H]12)c1cccs1 | -17.7%[44.1 µM]
O=C(c1cccc(F)c1)N1CCCC(c2noc(COc3ccccc3)n2)C1 (stereo not drawn) | -24.7%
COc1ccc(NC(=O)N2CC(C(=O)N(C)C)C3(CCOCC3)C2)c(OC)c1 (stereo not drawn) | 7.5%
CN(C)C(=O)CCC1CCN(S(=O)(=O)c2cccc(F)c2)CC1 | i
Cc1nc2c(c(-c3ccc(O)cc3)n1)CN(Cc1ccc(C(F)(F)F)cc1)CC2 | -3.0%
O=C(Nc1ccccc1)c1ccc2c(c1)OCCN(CCC(F)(F)F)C2 | i
COc1cc(NC(=O)CCc2nc(-c3cccs3)no2)cc(OC)c1OC | -3.6%
Cc1cc(C)n(Cc2ccc(C(=O)N3C[C@@H](Oc4cccnc4)C[C@H]3C(N)=O)o2)n1 | -21.4%
O=C(C1CCOC1)N1CC(Oc2ccc(-c3nc(-c4ccccc4)no3)cc2)C1 (stereo not drawn) | -19.4%[5.79 µM]
CC(C)c1nnc(NC(=O)Cn2nc3c(cc2=O)CCCCC3)s1 | -9.6%
COc1ccc2c(c1)-c1nc(NC(=O)c3cc(OC)c(OC)c(OC)c3)sc1CC2 | 5.01µM*
CC(C)N1C[C@H](O)C[C@H]1c1nnc2n1CCN(C(=O)CC1CCCCC1)C2 | 29.8%
Cc1noc(-c2cn(C3CCN(C(=O)c4ccccc4Cl)C3)nn2)n1 (stereo not drawn) | -8.7%
O=C(COc1ccc(F)cc1)N1CCC(n2cc(-c3nc(C4CC4)no3)nn2)C1 (stereo not drawn) | 5.62µM*
O=C(c1cn2cc(-c3cccs3)n(CC3CC3)c(=O)c2n1)N1CCCC1 | i
Cc1cccc(Cn2nnc3c(=O)[nH]c(C4CCCN(C(=O)c5ccc(C(C)(C)C)cc5)C4)nc32)c1 (stereo not drawn) | 1µM*
Cc1c(C(=O)OC2CCCC2)[nH]c2c1C(=O)CC(c1ccc(C(C)(C)C)cc1)C2 (stereo not drawn) | -17.5%
SMILES | Pf Dd2 inh
CCN(CC)C(=O)C(C)[C@@H]1CC[C@@]2(C)Cc3sc(NC(=O)C4CC4)nc3[C@@H](C)[C@@H]2[C@H]1O (stereo partly drawn) | 32.2%
CCN1CC(c2ccccc2)CC2(CCN(C(=O)N3CCCC3)CC2)C1 (stereo not drawn) | -48.6%
Cc1ccc(C(=O)N2CCC3(CC2)NC(=O)N(c2ccc(F)cc2)N3)cc1 | -4.9%
O=C(CCc1nc2ccccc2s1)N1CCN(C(=O)N2CC3CC(C2)[C@H]2CCCC(=O)N2C3)CC1 (stereo partly drawn) | -8.7%
Cc1csc(Nc2ccc3ncn(Cc4ccccn4)c(=O)c3n2)n1 | -21.4%[44.1 µM]
CN(C)c1nc(NC2CC(c3cc(=O)[nH]c(C4CC4)n3)C2)ncc1F (stereo not drawn) | i
CN(Cc1ccccc1)Cc1c(O)ccc2c(=O)c(-c3ccccc3)c(C(F)(F)F)oc12 | 3.98µM*
FC(F)(F)c1cccc2c(N3CCC4(CCCN4Cc4ncc[nH]4)CC3)ccnc12 | 10µM*
O=C(c1cc(-c2ccccc2)n[nH]1)N1CCc2c(nc(-c3ccc(F)cc3)[nH]c2=O)C1 | -18.4%
Cc1cnc(C(=O)N2CC(N(C)Cc3cccnc3)C2)cn1 | 1.4%
O=C1CC(c2ccccc2)N(Cc2ccncc2)CCCN(C(=O)CN2CCCC2=O)CCN1 (stereo not drawn) | i
Cc1[nH]ncc1C(=O)N[C@@H]1CN(S(C)(=O)=O)C[C@H]1CN(C)C | 6.2%
COc1ccc2c(c1)OCC(CNC(=O)c1scc3c1OCCO3)C2 (stereo not drawn) | -19.5%
Cc1noc(C)c1S(=O)(=O)N1CCCN(Cc2ccncc2)C(c2ccccc2)CC(=O)NCC1 (stereo not drawn) | 1.12µM*
COc1cc(CN2CCC3(CCNCC3)C2)cc(OC)c1OC | -3.7%
Cc1cc(C)nc(-n2nc(C)c3c2N(C)C(=O)CC3c2ccc(Cl)cc2)n1 (stereo not drawn) | 11.4%
Cc1nc2c(c(-c3ccc(O)cc3)n1)CN(Cc1ccccn1)CCC2 | i
O=C(c1ccc2c(c1)N(Cc1ccccc1)C(=O)c1ccccc1S2(=O)=O)N1CCc2ccccc21 | 11.2µM*
CN(C)CCC(=O)N1Cc2ccccc2CC2(CCCN(CC3CCOCC3)C2)C1 (stereo not drawn) | -10.2%
